Laboratory results as given in PubChem BioAssay AID1259240 (Keith Lab, Institute of Cancer Science, University of …, 2017).
Activity calls are given as the source filed them. Rule as the data show it: active = fold change mostly below about -2 (no sharp cut-off); inactive = mostly above about -1.8.

Test: modulation of TERT promoter-driven luciferase – cell-based, luciferase reporter, human, primary screen (AID 1259240)
Conditions: A2780 TERT promoter luciferase reporter, 16 h; at 20 µM, fold versus average of vehicle-only wells

Fold change, inactive:
CC1CCCC(NC(=O)CN(C)S(=O)(=O)c2ccc3c(c2)CCC(=O)N3)C1C (centres undefined) -1.68
CC(CC(=O)Nc1nccs1)CC1=NS(=O)(=O)c2ccccc2N1 (centres undefined) -1.22
Cc1cccc(-c2nc3s/c(=C\c4ccc(F)cc4)c(=O)n3n2)c1 -1.54
O=C1Nc2ccccc2N(O)N1c1cc(-c2cccc(Cl)c2)no1 1.45
CCC(=O)Nc1nc2nc(C(C)(C)C)cc(=O)n2[nH]1 -1.74
O=C(NCc1cccnc1)c1cccc(NC2=NC3CS(=O)(=O)CC3S2)c1 (centres undefined) -1.24
COc1ccccc1NC(=O)Nc1ccc2c(c1)C(=O)OC2 1.33
CCOP(=O)(OCC)C(Nc1ccccn1)c1ccc(F)cc1 (centres undefined) -1.13
COc1cc(OC)cc(-c2cc(N)n(S(=O)(=O)Cc3ccccc3)n2)c1 1.16
COc1ccc(/C=c2\sc3nc(-c4cc(OC)c(OC)c(OC)c4)nn3c2=O)c(OC)c1 -1.26
CCCc1nnc(NC(=O)Nc2ccccc2Cl)s1 -1.54
CCOC(=O)Cn1c(=O)oc2cc(S(=O)(=O)Nc3ccc(F)cc3)ccc21 -1.03
COCCN1C(=O)C(=O)/C(=C(\O)c2ccc(OC)cc2)C12C(=O)N(C)c1ccccc12 (centres undefined) -1.95
CSCCC(C(=O)O)N1C(=O)/C(=C/c2cccnc2)SC1=S (centres undefined) -1.77
O=C(NC1CCCCC1)C1CCCN(S(=O)(=O)c2cnc[nH]2)C1 (centres undefined) -1.72
O=C1C(=O)N(CC(=O)N2CCCCC2)c2ccccc21 1.04
Cc1ccc2c(C)nc(NC3=NCN(C4CCCC4)CN3)nc2c1 -2
CN1CCN(CCNC(=O)Cn2ncc3c4ccccc4n(C)c3c2=O)CC1 -1.16
CCS(=O)(=O)Nc1cccc(C2=NN(S(C)(=O)=O)C(c3cccs3)C2)c1 (centres undefined) -1.32
CC1CCC(NC(=O)C(=O)Nc2ccc3nc4n(c(=O)c3c2)CCCCC4)CC1 (centres undefined) 1
CCc1cc(C)cc(OCC(O)Cn2cnc3ccccc32)c1 (centres undefined) -1.77
Cn1c(=O)oc2cc(S(=O)(=O)N3CCC(C(=O)NCC4COc5ccccc5O4)CC3)ccc21 (centres undefined) -1.13
CCOC(=O)C1=C(CS(=O)(=O)c2ccc(Cl)cc2)NC(=O)NC1c1ccc(OCC)cc1 (centres undefined) 1.7
O=C(CN1C(=O)C2(OCCO2)c2ccccc21)c1ccc(F)cc1 1.12
COc1ccc(OC(C)c2nc(-c3ccc(OC)cc3)no2)cc1 (centres undefined) 1.61
O=C(Cc1ccc(NC2=NC3CS(=O)(=O)CC3S2)cc1)N1CCN(c2ncccn2)CC1 (centres undefined) 1.14
CCN1CCN(C(=O)c2cc3c(=O)[nH]c4ccccc4c3n2C)CC1 1.05
Cc1ccc2nc(N3CCOCC3)c3nncn3c2c1 1.35
Cn1c(=O)c2cc(S(=O)(=O)NCCC(=O)NC3CCCCCC3)ccc2n(C)c1=O 1.3
NC(=O)c1ccc(N=c2oc3ccccc3cc2S(=O)(=O)c2ccccc2)cc1 1.06
CCN1C(=O)C(O)(CC(=O)c2ccc(Br)s2)c2ccccc21 (centres undefined) -1.03
CN1CCc2nc3sc(C(=O)Nc4ccc(F)cc4)c(N)c3cc2C1 -1.42
Cc1cccc(CNc2nc(N)n(-c3ccccc3)n2)c1 1.27
O=C(Cc1ccc(NC2=NC3CS(=O)(=O)CC3S2)cc1)Nc1ccc(F)cc1 (centres undefined) -1.7
Cc1[nH]nc2c1C(c1cccs1)NC2=O (centres undefined) -1.17

Fold change, active:
Cc1nc2cc(-c3cccc(F)c3)nn2c(C)c1CCC(=O)N1CCc2ccccc21 -2.84
CC(C)n1cnc2cc(NCc3ccccc3Cl)ccc21 -2.21
O=c1cc(CSc2nnnn2-c2ccccc2)nc2nc[nH]n12 -2.26

outcome, inactive:
CC1=C(C(N)=O)C(c2ccc(Br)cc2)n2nc(CCCO)nc2N1 (centres undefined)
